Test results reported in PubChem BioAssay (Tox21).
Results filed as inconclusive are left out. Activity calls are given as the source filed them. Unless noted, the call rests on the fitted dose curve; in most records, active means well fitted curve in the direction sought with a large enough effect in the repeat runs; inconclusive means weak or mixed curves; inactive means no such curve, though single readings can be large; an effect the other way counts as inactive or inconclusive.

What was measured:
[1] = qHTS assay to identify small molecule agonists of the sonic hedgehog signaling (Shh) pathway (AID 1259368; calls by dose curve;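 further: NIH/3T3-derived 3T3Gli1-Luc cells carrying a stable Gli1-driven firefly luciferase reporter; series mostly up to about 92 µM; nearly all actives have a fitted effect of over 15% in size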)
Summary of the method: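 Luminescence was read after 30 min at room temperature with luciferase reagent. Before that, 3T3Gli1-Luc cells (NIH/3T3 clone, stable Gli1-Luc reporter; 2,000/well) were exposed to compounds for 24 hr at 37C, 5% CO2, compounds being added 4 hr post-plating.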

[2] = qHTS assay to identify small molecule antagonists of the sonic hedgehog signaling (Shh) pathway (AID 1259369; calls by dose curve; further: nearly all actives have a fitted effect of over 45% in size)
Summary of the method: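 Antagonist mode: compound added to 3T3 Gli1-Luc cells followed by conditioned-medium stimulation, 24 h at 37 C, 5% CO2. Inhibition taken as loss of Gli1-driven luciferase luminescence.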

[3] = target: Estrogen receptor beta (Homo sapiens) (UniProt Q92731); assay: qHTS assay to identify small molecule agonists of the estrogen receptor beta (ER-beta) signaling pathway (AID 1259377; active means well fitted activation curve with a large enough effect in the signal ratio in the repeat runs, not every such curve was filed as active; the % refers to the signal ratio)
Sequence of Estrogen receptor beta (Homo sapiens) (Q92731 whole entry, looked up): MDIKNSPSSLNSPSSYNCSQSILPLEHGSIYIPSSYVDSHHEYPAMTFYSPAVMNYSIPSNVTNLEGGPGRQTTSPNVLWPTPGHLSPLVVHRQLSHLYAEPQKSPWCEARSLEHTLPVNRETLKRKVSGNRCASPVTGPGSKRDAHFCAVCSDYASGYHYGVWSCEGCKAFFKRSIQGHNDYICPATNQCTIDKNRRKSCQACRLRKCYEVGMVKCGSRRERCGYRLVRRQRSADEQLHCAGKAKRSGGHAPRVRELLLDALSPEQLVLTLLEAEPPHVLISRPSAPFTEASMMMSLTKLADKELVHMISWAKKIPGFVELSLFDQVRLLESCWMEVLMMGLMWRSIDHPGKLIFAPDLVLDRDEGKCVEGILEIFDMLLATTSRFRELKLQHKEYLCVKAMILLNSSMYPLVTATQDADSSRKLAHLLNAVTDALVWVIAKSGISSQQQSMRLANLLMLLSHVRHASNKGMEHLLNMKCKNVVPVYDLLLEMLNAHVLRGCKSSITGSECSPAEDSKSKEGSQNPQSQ
Summary of the method: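 Measured by fluorescence intensity from a B/G FRET beta-lactamase substrate (2 h, room temperature) in ER-beta-UAS-bla HEK293T cells treated with DMSO-dissolved compounds for 16 hr at 37C and 5% CO2.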

[4] = target: Estrogen receptor beta (Homo sapiens) (UniProt Q92731); assay: qHTS assay to identify small molecule antagonists of the estrogen receptor beta (ER-beta) signaling pathway (AID 1259378; active means well fitted inhibition curve with a large enough effect in the signal ratio in the repeat runs, not every such curve was filed as active; the % refers to the signal ratio)
Summary of the method: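 Antagonist mode: compounds added to beta-lactamase reporter HEK293T ER-beta-UAS cells stimulated with E2 (1nM final), 16 hr at 37C. LiveBLAzer B/G FRET substrate, 2 hours room temperature, fluorescence read-out.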

[5] = qHTS assay to identify small molecule agonists of the androgen receptor (AR) signaling pathway in the presence of an antagonist - cell viability counter screen (AID 1259379);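 further: MDA-kb2 human breast cancer cells carrying an MMTV luciferase reporter; series mostly up to about 92 µM; nearly all actives have a fitted effect of over 25% in size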
Summary of the method: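 Cytotoxicity counter-screen run in the same wells as the nilutamide-challenged (3.0 µM final) AR agonist assay in MDA-kb2 cells. Compounds tested at 15 concentrations for 16 h, 37 °C without CO2; CellTiter-Fluor fluorescence read.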

[6] = qHTS assay to identify small molecule antagonists of the estrogen receptor beta (ER-beta) signaling pathway - cell viability counter screen (AID 1259382);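 further: HEK293T cells carrying ER-beta-UAS-bla reporter stimulated with estradiol; series mostly up to about 92 µM; nearly all actives have a fitted effect of over 55% in size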
Summary of the method: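 Cytotoxicity was measured in the same wells by CellTiter-Glo luminescence after 30 min at room temperature. Cells were ER-beta-bla HEK293T in charcoal-stripped serum, given compound together with 1 nM E2 and incubated 16 h at 37C.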

[7] = target: Estrogen receptor (Homo sapiens) (UniProt P03372); assay: qHTS assay to identify small molecule agonists of the estrogen receptor alpha (ER-alpha) signaling pathway in the presence of an antagonist (AID 1259383; calls by dose curve; further: top concentration of the series differs between compounds; nearly all actives have a fitted effect of over 15% in size)
Sequence of Estrogen receptor (Homo sapiens) (P03372 whole entry, looked up): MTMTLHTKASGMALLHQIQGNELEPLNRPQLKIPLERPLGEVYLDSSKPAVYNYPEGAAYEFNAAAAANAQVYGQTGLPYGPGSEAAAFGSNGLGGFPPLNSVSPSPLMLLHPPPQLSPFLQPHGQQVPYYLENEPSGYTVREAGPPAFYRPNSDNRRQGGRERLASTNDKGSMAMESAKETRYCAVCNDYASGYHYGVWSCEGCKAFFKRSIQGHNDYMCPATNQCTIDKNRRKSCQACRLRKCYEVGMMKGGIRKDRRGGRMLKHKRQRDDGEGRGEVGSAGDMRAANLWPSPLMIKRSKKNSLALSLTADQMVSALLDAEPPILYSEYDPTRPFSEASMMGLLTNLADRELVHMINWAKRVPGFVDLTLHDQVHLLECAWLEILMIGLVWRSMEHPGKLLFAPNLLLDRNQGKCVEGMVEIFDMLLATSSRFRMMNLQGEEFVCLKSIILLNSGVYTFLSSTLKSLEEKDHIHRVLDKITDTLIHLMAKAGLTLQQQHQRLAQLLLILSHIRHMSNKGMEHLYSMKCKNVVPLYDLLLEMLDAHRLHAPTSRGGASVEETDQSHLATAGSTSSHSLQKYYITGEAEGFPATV
Summary of the method: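 Agonist-mode confirmation run in the presence of 10.0nM (final) ICI-182,780 antagonist. The reporter was ERE-driven luciferase in VM7Luc4E2 cells, grown in charcoal-stripped serum. Cells were exposed to 15-concentration compound series for 22hr, then ONE-Glo luminescence was read.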

[8] = qHTS assay to identify small molecule agonists or antagonists of the thyroid stimulating hormone receptor (TSHR) signaling pathway - wild type cell line counter screen (AID 1259384; calls by dose curve)
Summary of the method: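 Counter screen in untransfected Hek293: compounds (15-point titration, triplicate) plus phosphodiesterase inhibitor Ro20-1724 added after 18 h plating; 30 min RT. Intracellular cAMP via competitive d2/cryptate immunoassay, 1 h incubation.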

[9] = target: Thyrotropin receptor (Homo sapiens) (UniProt P16473); assay: qHTS assay to identify small molecule antagonists of the thyroid stimulating hormone receptor (TSHR) signaling pathway (AID 1259385; calls by dose curve; further: nearly all actives have a fitted effect of over 20% in size)
Sequence of Thyrotropin receptor (Homo sapiens) (P16473 whole entry, looked up): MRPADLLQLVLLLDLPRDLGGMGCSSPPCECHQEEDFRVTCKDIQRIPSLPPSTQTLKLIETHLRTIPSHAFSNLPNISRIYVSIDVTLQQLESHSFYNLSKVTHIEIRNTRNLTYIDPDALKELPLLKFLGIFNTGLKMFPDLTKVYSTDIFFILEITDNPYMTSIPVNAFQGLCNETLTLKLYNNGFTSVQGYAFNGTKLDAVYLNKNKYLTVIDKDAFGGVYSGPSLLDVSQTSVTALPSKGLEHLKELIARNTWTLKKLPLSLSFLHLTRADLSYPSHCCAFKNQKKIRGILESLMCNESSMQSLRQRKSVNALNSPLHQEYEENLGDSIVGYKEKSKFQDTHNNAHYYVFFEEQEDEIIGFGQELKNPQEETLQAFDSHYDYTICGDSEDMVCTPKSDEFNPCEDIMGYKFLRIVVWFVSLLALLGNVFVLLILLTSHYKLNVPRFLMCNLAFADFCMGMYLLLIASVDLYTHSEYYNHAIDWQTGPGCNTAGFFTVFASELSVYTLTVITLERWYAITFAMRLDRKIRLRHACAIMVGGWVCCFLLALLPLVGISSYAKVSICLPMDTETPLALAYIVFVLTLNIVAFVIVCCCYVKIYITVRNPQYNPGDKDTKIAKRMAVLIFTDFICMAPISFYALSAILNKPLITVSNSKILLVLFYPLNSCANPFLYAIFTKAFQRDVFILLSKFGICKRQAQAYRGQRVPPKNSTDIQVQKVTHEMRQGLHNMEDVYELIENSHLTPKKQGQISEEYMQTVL
Summary of the method: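 Antagonist mode: compound-treated TSHR-expressing HEK293 cells were stimulated with 1.5 ng/mL TSH (final) in presence of Ro20-1724 for 30 min at RT. HTRF cAMP detection after 1 h; each compound tested at 15 concentrations, triplicate.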

[10] = qHTS assay to identify small molecule agonists of the estrogen receptor alpha (ER-alpha) signaling pathway in the presence of an antagonist - cell viability counter screen (AID 1259386); further: series mostly up to about 92 µM; nearly all actives have a fitted effect of over 30% in size
Summary of the method: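 Compounds tested at 15 concentrations for 22 h at 37C alongside 10.0nM (final) ICI-182,780 antagonist, in VM7Luc4E2 cells grown in phenol red-free, charcoal-stripped medium. Viability read by CellTiter-Fluor fluorescence after 1 h reagent incubation.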

[11] = target: Progesterone receptor (Homo sapiens) (UniProt P06401); assay: qHTS assay to identify small molecule agonists of the progesterone receptor (PR) signaling pathway (AID 1346784; calls by dose curve; further: nearly all actives have a fitted effect of over 30% in size)
Sequence of Progesterone receptor (Homo sapiens) (P06401 whole entry, looked up): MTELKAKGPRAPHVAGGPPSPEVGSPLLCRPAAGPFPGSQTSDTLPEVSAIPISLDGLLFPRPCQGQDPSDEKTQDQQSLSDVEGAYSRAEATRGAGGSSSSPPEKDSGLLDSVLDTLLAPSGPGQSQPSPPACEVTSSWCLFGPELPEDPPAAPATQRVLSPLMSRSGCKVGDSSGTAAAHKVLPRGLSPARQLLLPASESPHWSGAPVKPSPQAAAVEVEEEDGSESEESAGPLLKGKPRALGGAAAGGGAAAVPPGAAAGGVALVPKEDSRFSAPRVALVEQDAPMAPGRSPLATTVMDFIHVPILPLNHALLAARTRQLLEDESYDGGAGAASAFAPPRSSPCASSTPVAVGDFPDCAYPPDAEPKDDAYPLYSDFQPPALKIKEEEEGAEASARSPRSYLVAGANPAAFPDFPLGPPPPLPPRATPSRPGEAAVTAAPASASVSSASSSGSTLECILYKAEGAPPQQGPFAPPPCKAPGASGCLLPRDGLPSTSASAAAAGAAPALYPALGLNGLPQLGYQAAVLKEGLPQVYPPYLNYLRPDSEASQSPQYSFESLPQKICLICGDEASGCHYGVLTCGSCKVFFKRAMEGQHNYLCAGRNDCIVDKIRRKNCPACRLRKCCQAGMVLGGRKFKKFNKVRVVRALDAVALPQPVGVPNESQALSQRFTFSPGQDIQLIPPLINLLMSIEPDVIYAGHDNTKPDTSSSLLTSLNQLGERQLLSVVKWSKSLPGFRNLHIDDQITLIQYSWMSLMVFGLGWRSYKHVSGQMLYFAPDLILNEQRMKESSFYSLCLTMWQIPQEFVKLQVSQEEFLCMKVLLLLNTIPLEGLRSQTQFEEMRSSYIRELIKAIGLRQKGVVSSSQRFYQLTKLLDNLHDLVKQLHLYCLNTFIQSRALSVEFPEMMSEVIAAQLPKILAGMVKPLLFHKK
Summary of the method: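 The screen uses PR-UAS-bla HEK 293T cells in charcoal-stripped serum (2%). Compounds are applied for 16 hr at 37C after a 6 hr pre-incubation, and reporter activity is detected with a FRET beta-lactamase substrate after 2 hr at room temperature.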

[12] = target: Progesterone receptor (Homo sapiens) (UniProt P06401); assay: qHTS assay to identify small molecule antagonists of the progesterone receptor (PR) signaling pathway (AID 1346795; active means well fitted inhibition curve with a large enough effect in the signal ratio in the repeat runs, not every such curve was filed as active; the % refers to the signal ratio)
Summary of the method: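 After 6 hr plating at 37C in 2% stripped-serum medium, PR-UAS-bla HEK293T cells got compounds, then 1 nM R5020. Sixteen hours later, LiveBLAzer substrate was applied for 2 hr at room temperature and fluorescence was recorded.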

[13] = qHTS assay to identify small molecule antagonists of the progesterone receptor (PR) signaling pathway - cell viability counter screen (AID 1346798); further: series mostly up to about 92 µM; nearly all actives have a fitted effect of over 50% in size
Summary of the method: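 Viability was determined by ATP-based luminescence (CellTiter-Glo) in PR-UAS-bla HEK293T cells cultured in 2% charcoal-stripped serum and incubated 16 hr with compounds under R5020 stimulation.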

[14] = qHTS assay to identify small molecule agonists of the progesterone receptor (PR) signaling pathway - cell viability counter screen (AID 1346799; calls by dose curve; further: nearly all actives have a fitted effect of over 45% in size; further: potency means the concentration at half of the fitted maximal effect)
Summary of the method: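 Viability was scored by ATP luminescence (CellTiter-Glo, 30 min, room temperature) in the same wells used for the reporter readout, after 16 hr compound exposure of PR-UAS-bla HEK293T cells.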

[15] = qHTS assay to identify small molecule antagonists of the TGF-beta/Smad signaling pathway - cell viability counter screen (AID 1346824); further: nearly all actives have a fitted effect of over 50% in size
Summary of the method: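 Cytotoxicity counter-screen run in the same wells as the beta-lactamase Smad reporter read: CellTiter-Glo luminescence after 30 min at room temperature. HEK 293T SBE-bla cells had 5 hr compound exposure at 37 C with TGF-beta1 (0.25 ng/mL stock).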

[16] = qHTS assay to identify small molecule agonists of the TGF-beta/Smad signaling pathway - cell viability counter screen (AID 1346829); further: top concentration of the series differs between compounds; nearly all actives have a fitted effect of over 45% in size
Summary of the method: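 Cytotoxicity counter screen: CellTiter-Glo luminescence (30 min, room temperature) measured in the SBE-bla HEK 293T reporter wells after 5 hr compound treatment at 37 C and the 2 hr substrate step.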

[17] = qHTS assay to identify small molecule agonists of the TGF-beta/Smad signaling pathway (AID 1346859; active means well fitted activation curve with a large enough effect in the signal ratio in the repeat runs, not every such curve was filed as active; the % refers to the signal ratio; further: series mostly up to about 77 µM)
Summary of the method: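 Dual-wavelength fluorescence (460/530 nm emission) quantified beta-lactamase expression under the Smad binding element in HEK 293T cells following 5 hr compound treatment at 37 C.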

[18] = qHTS assay to identify small molecule agonists of the estrogen receptor beta (ER-beta) signaling pathway - cell viability counter screen (AID 1259380); further: nearly all actives have a fitted effect of over 30% in size
Summary of the method: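 Cell viability counter screen: CellTiter-Glo luminescence (30 min, room temperature) measured in the same wells as the beta-lactamase readout, after 16 hr compound exposure at 37C of ER-beta-bla HEK293T cells in 2% charcoal-stripped FBS medium.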

[19] = target: Thyrotropin-releasing hormone receptor (Homo sapiens) (UniProt P34981); assay: qHTS assay to identify small molecule antagonists of the thyrotropin-releasing hormone receptor (TRHR) signaling pathway (AID 1346877; active means well fitted inhibition curve with a large enough effect in the repeat runs, not every such curve was filed as active; further: series mostly up to about 51 µM)
Sequence of Thyrotropin-releasing hormone receptor (Homo sapiens) (P34981 whole entry, looked up): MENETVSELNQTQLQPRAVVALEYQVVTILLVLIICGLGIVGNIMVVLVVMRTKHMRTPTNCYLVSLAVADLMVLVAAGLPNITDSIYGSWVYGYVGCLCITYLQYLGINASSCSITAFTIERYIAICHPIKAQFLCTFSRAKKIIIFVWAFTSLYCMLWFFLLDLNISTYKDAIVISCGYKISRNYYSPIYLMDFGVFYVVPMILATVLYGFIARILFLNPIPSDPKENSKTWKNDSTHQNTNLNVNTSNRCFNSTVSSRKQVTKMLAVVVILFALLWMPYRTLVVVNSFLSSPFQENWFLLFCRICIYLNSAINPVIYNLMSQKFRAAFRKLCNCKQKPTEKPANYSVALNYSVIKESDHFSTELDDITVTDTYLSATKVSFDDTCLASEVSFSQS
Summary of the method: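 Antagonist mode: after a 5 min room-temperature compound exposure, cells were stimulated with 1 nM (final) TRH. Dye-loaded TRHR-HEK293 cells were used, and calcium-dependent fluorescence was followed for 3 min, with 15-point titrations run in triplicate.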

Measured: Potency

Nc1nc(F)nc2c1ncn2[C@@H]1O[C@H](CO)[C@@H](O)[C@@H]1O
not listed: [18] | [19]
inactive: all other assays above

CCCc1ccccc1O
not listed: [7]
inactive: all other assays above

c1ccc(CCCc2ccccn2)cc1
not listed: [7] | [13] | [15]
inactive: all other assays above

O=C(O)/C=C/c1ccc(Cn2ccnc2)cc1
not listed: [7] | [8] | [9] | [18]
inactive: all other assays above

CCCCCOC(=O)Nc1nc(=O)n([C@@H]2O[C@H](C)[C@@H](O)[C@H]2O)cc1F
not listed: [7] | [13] | [15] | [19]
inactive: all other assays above

CCN1CCCC(OC(=O)C(c2ccccc2)c2ccccc2)C1 (stereo not given)
not listed: [13] | [14] | [18]
inactive: all other assays above

CC(=O)N[C@@H](CCC(N)=O)C(=O)O
not listed: [7] | [8] | [9] | [18]
inactive: all other assays above

CC(C)(O)c1ccccc1
active: [14] 58.6 µM
not listed: [7] | [8] | [9] | [11] | [13]
inactive: all other assays above

CCCc1ccc(N)cc1
not listed: [7] | [15]
inactive: all other assays above

CC(C)COC(=O)C(C)C
not listed: [7] | [11] | [12] | [13] | [14]
inactive: all other assays above

C[N+](C)(C)CC[N+]1(C)Cc2c(Cl)c(Cl)c(Cl)c(Cl)c2C1
not listed: [7]
inactive: all other assays above

CNC(=O)c1c(I)c(NC(=O)CCCCC(=O)Nc2c(I)c(C(=O)O)c(I)c(C(=O)NC)c2I)c(I)c(C(=O)O)c1I
not listed: [8] | [9] | [13] | [18]
inactive: all other assays above

CCN(CC)C(=O)c1ccc(O)c(OC)c1
not listed: [6] | [13]
inactive: all other assays above

COC(=O)CCCC(=O)O
not listed: [7] | [10] | [11] | [12] | [19]
inactive: all other assays above

Nc1[nH]c(=O)ncc1F
not listed: [6] | [8] | [9] | [18] | [19]
inactive: all other assays above
